Reference: PubChem BioAssay AID1159580 (chemical genetic matrix, 2015)
Hit rate of the full screen: of about 5,500 compounds, about 2,000 (36%) were called active. Another 18% or so got no clear call; they are omitted. Cut-off read from the data, not from the text of the source: active = normalized growth mostly below about 0.91 (no sharp cut-off); inconclusive = no clear call, values can overlap the other calls; inactive = mostly above about 0.92. This is one part of the list.

Experiment: chemical genetic growth profiling, strain panel (AID 1159580);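 note: tested at 20 µM; growth read once vehicle control cultures reached saturation at 30 °C; 1 = growth at the plate median or of vehicle wells; lower values mean less growth of the strain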
Details: S. cerevisiae deletion strains, growth OD
[1] = locus YHR030C, strain SLT2, active compounds read low
[2] = locus YJL095W, strain BCK1, active compounds read low
[3] = locus YBR021W, strain FUR4, active compounds read low
[4] = locus YBR229C, strain ROT2, active compounds read low
[5] = locus YCL029C, strain bik1, active compounds read low
[6] = locus YDL035C, strain GPR1, active compounds read low
[7] = locus YDL074C, strain BRE1, active compounds read low
[8] = locus YDL101C, strain DUN1, active compounds read low
[9] = locus YDL134C, strain PPH21, active compounds read low
[10] = locus YDL185W, strain tfp1, active compounds read low
[11] = locus YDL192W, strain arf1, active compounds read low
[12] = locus YDR101C, strain arx1, active compounds read low
[13] = locus YDR162C, strain NBP2, active compounds read low
[14] = locus YDR318W, strain mcm21, active compounds read low
[15] = locus YDR388W, active compounds read low
[16] = locus YDR502C, strain sam2, active compounds read low
[17] = locus YEL061C, strain CIN8, active compounds read low
[18] = locus YER110C, active compounds read low
[19] = locus YER155C, strain BEM2, active compounds read low
[20] = locus YER167W, strain BCK2, active compounds read low
[21] = locus YGL078C, strain dbp3, active compounds read low
[22] = locus YGL086W, strain mad1, active compounds read low
[23] = locus YGL248W, strain PDE1, active compounds read low
[24] = locus YGR078C, strain PAC10, active compounds read low
[25] = locus YGR135W, strain pre9, active compounds read low
[26] = locus YGR252W, strain gcn5, active compounds read low
[27] = locus YHR079C, strain IRE1 (second series), active compounds read low
[28] = locus YHR094C, strain hxt1, active compounds read low
[29] = locus YHR129C, strain ARP1, active compounds read low
[30] = locus YHR200W, strain rpn10, active compounds read low
[31] = locus YIL066C, strain RNR3, active compounds read low
[32] = locus YIL073C, strain SPO22, active compounds read low
[33] = locus YIL125W, strain kgd1, active compounds read low
[34] = locus YIR030C, strain dcg1, active compounds read low
[35] = locus YJL134W, strain LCB3, active compounds read low
[36] = locus YJL168C, strain set2, active compounds read low
[37] = locus YJL187C, strain SWE1 (second series), active compounds read low
[38] = locus YKL009W, strain mrt4, active compounds read low
[39] = locus YKL068W, active compounds read low
[40] = locus YKL085W, strain MDH1 (second series), active compounds read low
[41] = locus YKL085W, strain MDH1, active compounds read low
[42] = locus YKR001C, strain vps1, active compounds read low
[43] = locus YLR039C, strain RIC1, active compounds read low
[44] = locus YLR058C, strain SHM2, active compounds read low
[45] = locus YLR102C, strain apc9, active compounds read low
[46] = locus YLR268W, strain sec22, active compounds read low
[47] = locus YLR330W, strain CHS5, active compounds read low
[48] = locus YLR342W, strain FKS1 (second series), active compounds read low
[49] = locus YLR371W, strain rom2, active compounds read low
[50] = locus YLR418C, strain cdc73, active compounds read low
[51] = locus YML016C, strain PPZ1, active compounds read low
[52] = locus YML032C, strain rad52, active compounds read low
[53] = locus YML124C, strain tub3, active compounds read low
[54] = locus YMR078C, strain ctf18, active compounds read low
[55] = locus YMR223W, strain ubp8, active compounds read low
[56] = locus YMR263W, strain SAP30, active compounds read low
[57] = locus YMR307W, strain GAS1, active compounds read low
[58] = locus YNL067W, strain RPL9B, active compounds read low
[59] = locus YNL153C, strain GIM3, active compounds read low
[60] = locus YNL233W, strain BNI4, active compounds read low
[61] = locus YNL250W, strain rad50, active compounds read low
[62] = locus YNL271C, strain bni1, active compounds read low
[63] = locus YNL298W, strain CLA4, active compounds read low
[64] = locus YNL307C, strain MCK1, active compounds read low
[65] = locus YNR052C, strain pop2, active compounds read low
[66] = locus YOL147C, strain pex11, active compounds read low
[67] = locus YOR061W, strain CKA2, active compounds read low
[68] = locus YOR069W, strain VPS5, active compounds read low
[69] = locus YOR136W, strain idh2, active compounds read low
[70] = locus YOR144C, strain elg1, active compounds read low
[71] = locus YOR184W, strain ser1, active compounds read low
[72] = locus YOR316C, strain cot1, active compounds read low
[73] = locus YPL055C, strain LGE1, active compounds read low
[74] = locus YPR119W, strain clb2, active compounds read low
[75] = locus YPR141C, strain kar3, active compounds read low
[76] = locus YPR163C, strain tif3, active compounds read low
[77] = locus YPR167C, strain met16, active compounds read low
[78] = strain wtn01, active compounds read low

Measured: normalized growth

CS(=O)(=O)c1ccc([C@@H](O)[C@H](CF)NC(=O)C(Cl)Cl)cc1
inactive: [1] 1.03 | locus YHR079C, strain IRE1, active compounds read low 0.953 | [2] 0.973 | locus YJR066W, strain TOR1, active compounds read low 0.956 | locus YLR113W, strain HOG1, active compounds read low 0.935 | locus YNL183C, strain NPR1, active compounds read low 0.909 | locus YOR231W, strain MKK1, active compounds read low 0.969 | locus YPL256C, strain CLN2, active compounds read low 0.943

Cc1cc(=O)c2c(O)c3c(cc2o1)OC(C)(C)CC3
inactive: locus YAL013W, strain DEP1, active compounds read low 1.01 | [3] 1.07 | [4] 1 | [5] 0.967 | [6] 1.02 | [7] 1.03 | [8] 0.989 | [9] 0.981 | [10] 0.938 | [11] 0.965 | [12] 0.975 | [13] 1.01 | [14] 0.954 | [15] 0.966 | [16] 0.971 | [17] 1 | [18] 0.967 | [19] 0.995 | [20] 0.998 | [21] 0.951 | [22] 0.983 | [23] 1 | [24] 0.998 | [25] 0.923 | [26] 0.931 | [1] 0.992 | [27] 0.962 | [28] 0.975 | [29] 0.993 | [30] 0.968 | [31] 1.01 | [32] 0.899 | [33] 0.978 | [34] 0.949 | [2] 0.972 | [35] 1 | [36] 0.969 | [37] 0.973 | [38] 0.992 | [39] 0.976 | [40] 1 | [41] 1 | locus YKL190W, strain CNB1, active compounds read low 1 | [42] 0.96 | [43] 1.01 | [44] 0.994 | [45] 0.975 | [46] 0.989 | [47] 0.988 | [48] 1.08 | [49] 0.95 | [50] 0.972 | [51] 1.01 | [52] 0.963 | [53] 0.971 | [54] 0.951 | [55] 0.959 | [56] 0.973 | [57] 1.21 | [58] 0.97 | locus YNL128W, strain TEP1, active compounds read low 1 | [59] 0.973 | [60] 1.02 | [61] 0.967 | [62] 0.965 | [63] 0.961 | [64] 0.982 | locus YNL322C, strain KRE1, active compounds read low 0.995 | [65] 0.949 | locus YOL012C, strain htz1 0.959 | [66] 0.967 | [67] 1 | [68] 0.997 | [69] 0.997 | [70] 0.973 | [71] 1 | [72] 0.964 | [73] 1.05 | [74] 0.956 | [75] 0.946 | [76] 0.98 | [77] 0.949 | [78] 1

Cc1cc(=O)c2c(o1)-c1c(cc(O)c(O)c1C(=O)O)OC2
inactive: [3] 0.96 | [4] 0.996 | [5] 1.03 | [6] 1 | [7] 0.984 | [8] 1 | [9] 1 | [10] 1.01 | [11] 1.01 | [12] 1.01 | locus YDR150W, strain NUM1, active compounds read low 0.97 | [13] 0.987 | [14] 1.01 | [15] 1.01 | [16] 1.03 | [17] 1 | [18] 1.03 | [19] 1.01 | [20] 1.02 | [21] 1.02 | [22] 1.02 | [23] 0.996 | [24] 0.991 | [25] 1.02 | [26] 0.997 | [1] 1.01 | [27] 1.01 | [28] 1.02 | [29] 1.01 | [30] 1.03 | [31] 0.99 | [32] 1.05 | [33] 1.03 | [34] 1.02 | [2] 0.998 | [35] 1.01 | [36] 1.02 | [37] 1.02 | locus YJR043C, strain POL32, active compounds read low 0.997 | [38] 1.03 | [39] 1.01 | [40] 1.01 | [41] 1.01 | [42] 1.02 | [43] 0.973 | [44] 1.01 | [45] 1.01 | locus YLR262C, strain YPT6, active compounds read low 1.02 | [46] 1.02 | [47] 0.991 | [48] 0.966 | [49] 1.03 | [50] 1.05 | [51] 0.998 | [52] 1.01 | [53] 1.01 | [54] 1.02 | [55] 1.01 | [56] 1 | [57] 0.935 | [58] 0.987 | [59] 1 | [60] 1.02 | [61] 1.03 | [62] 1.02 | [63] 1.03 | [64] 1.02 | [65] 1.02 | locus YOL006C, strain TOP1, active compounds read low 0.969 | locus YOL012C, strain htz1 0.545 | [66] 1.02 | [67] 1.01 | [68] 1 | [69] 1.03 | [70] 1.01 | [71] 1.03 | [72] 1.01 | [73] 1.01 | [74] 1.01 | [75] 1.02 | [76] 1.01 | [77] 1.03 | [78] 1.02
